# From PubChem BioAssay (NCATS)
# Unmarked numbers belong to inactive results. Records with an inconclusive call do not appear. The list shows a part of the results. Entries that show only a call come without a potency. Active and inactive are the calls of the source. Unless noted, calls follow the shape of the dose curve; as a rule, active = well fitted curve in the direction sought with a large enough effect; inconclusive = small, poorly fitted or top-dose-only effect, or another doubt; inactive = no such curve, though single readings can be large; an effect the other way counts as inactive or inconclusive.
# How the values were obtained:
# [1] = Counterscreen for APE1 Inhibitors: Fluorescent Dye Displacement Assay (AID 2564);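 also: loss of thiazole orange fluorescence as the dye is displaced from duplex DNA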
# Method in brief: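 Loss of Thiazole Orange fluorescence marks promiscuous DNA binders. The dye (250 nM) is mixed with 50 nM abasic-site dsDNA in pH7.5 Tris buffer containing MgCl2, then compounds are added and emission is read once.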
# [2] = target: Endonuclease 4 (Escherichia coli (strain K12)) (UniProt P0A6C1); experiment: Counterscreen for APE1 Inhibitors: qHTS Assay for Inhibitors of Endonuclease IV (AID 2565)
# Method in brief: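 The reaction buffer contained 50 mM Tris-HCl pH 7.5, 50 mM NaCl, 2 mM MgCl2, 1 mM DTT and 0.01% Tween-20. Incision of a 50 nM fluorophore/quencher THF substrate by 2 nM enzyme was measured kinetically.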
# [3] = target: DNA repair nuclease/redox regulator APEX1 (Homo sapiens) (UniProt P27695); experiment: Confirmation qHTS Assay for Inhibitors of the Human Apurinic/apyrimidinic Endonuclease 1 (APE1) (AID 2572); conditions: purified APE1, fluorogenic abasic-site DNA cleavage; also: potency is read from the fitted curve at half-maximal effect; nearly all actives have a fitted effect of over 30% in size
# Method in brief: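 Inhibition is measured on a short double-stranded THF-site oligo, 50 nM final, whose incision relieves BHQ-2 quenching of TAMRA. After 15 min enzyme–compound preincubation at RT, three reads a minute apart are taken.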
# [4] = target: DNA repair nuclease/redox regulator APEX1 (Homo sapiens) (UniProt P27695); experiment: qHTS FP-Based Assay for Inhibitors of the Human Apurinic/apyrimidinic Endonuclease 1 (APE1) (AID 2573)
# [5] = target: Rap guanine nucleotide exchange factor 3 (Homo sapiens) (UniProt O95398); experiment: Confirmatory qHTS for antagonist of cAMP-regulated guanine nucleotide exchange factor 3 (EPAC1) (AID 1645880); conditions: EPAC1 Rap1B-BODIPY-GDP exchange, fluorescence; activity, negative = inhibition: at 115 µM (top of the series); also: nearly all actives have a fitted effect of over 55% in size; also: potency is read from the fitted curve at half-maximal effect
# Method in brief: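 Released BODIPY-GDP fluoresces less than Rap1-bound BODIPY-GDP; the signal is followed at 480/540 nm at 5-min intervals over 30 min, after 5 min at room temperature. Reactions contain 100 nM EPAC1, 250 nM RAP1B-BODIPY-GDP and 50 uM GDP; results are normalized to ATA and DMSO.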
# [6] = target: Rap guanine nucleotide exchange factor 3 (Homo sapiens) (UniProt O95398); experiment: Confirmatory qHTS for agonist of cAMP-regulated guanine nucleotide exchange factor 3 (EPAC1) (AID 1645881);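 also: EPAC1 catalysed release of BODIPY-GDP from Rap1B seen as fluorescence loss; nearly all actives have a fitted effect of over 75% in size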
# [7] = target: Rap guanine nucleotide exchange factor 4 (Homo sapiens) (UniProt Q8WZA2); experiment: Confirmatory qHTS for agonist of cAMP-regulated guanine nucleotide exchange factor 4 (EPAC2) (AID 1645884);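 also: nucleotide exchange releases bodipy-GDP from Rap1 and this lowers its fluorescence; nearly all actives have a fitted effect of over 65% in size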
# [8] = target: Rap guanine nucleotide exchange factor 4 (Homo sapiens) (UniProt Q8WZA2); experiment: Confirmatory qHTS for antagonist of cAMP-regulated guanine nucleotide exchange factor 4 (EPAC2) (AID 1645885); also: nearly all actives have a fitted effect of over 25% in size; also: potency is read from the fitted curve at half-maximal effect
# [9] = target: Rap guanine nucleotide exchange factor 3 (Homo sapiens) (UniProt O95398); experiment: Counterscreen qHTS for antagonist of cAMP-regulated guanine nucleotide exchange factor 3 (EPAC1) (AID 1645888)
# Method in brief: (§1)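 Rap1B-BODIPY-GDP 250 nM + GDP 50 uM; cpds 7-pt, final 9.74 nM–152 uM (activator mode) or from 7.32 nM upwards (inhibitor mode); RT; FI 480/540 nm at 5 and 30 min, then ± cAMP, reread.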
# [10] = target: Rap guanine nucleotide exchange factor 3 (Homo sapiens) (UniProt O95398); experiment: Counterscreen qHTS for agonist of cAMP-regulated guanine nucleotide exchange factor 3 (EPAC1) (AID 1645889); also: nearly all actives have a fitted effect of over 40% in size
# Method in brief: as §1
# [11] = qHTS for Inhibitors of Plasmodium falciparum (DD2) proliferation (AID 504314);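 also: parasite DNA measured by SYBR Green fluorescence after red cell lysis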
# Method in brief: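 Normalization used 0.29 uM artemisinin as full inhibition and DMSO as baseline. Parasitized erythrocytes were exposed to compounds for 72 h (37C, 5% CO2), then lysed with saponin/Triton buffer containing SYBR Green I.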
# [12] = qHTS for Inhibitors of Plasmodium falciparum (GB4) proliferation (AID 504315); also: nearly all actives have a fitted effect of over 50% in size
# Method in brief: (§2)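 Parasite growth measured as SYBR Green DNA fluorescence (ex 485, em 535 nm) after overnight lysis following 72 h culture at 37 °C, 0.3% parasitemia, 2.5% hematocrit. Values normalized against DMSO and 0.29 uM artemisinin controls, with plate-stack correction.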
# [13] = qHTS for Inhibitors of Plasmodium falciparum (7G8) proliferation (AID 504316); also: nearly all actives have a fitted effect of over 65% in size
# Method in brief: as §2
# [14] = qHTS for Inhibitors of Plasmodium falciparum (HB3) proliferation (AID 504318); also: nearly all actives have a fitted effect of over 60% in size
# Method in brief: as §2
# [15] = qHTS for Inhibitors of Plasmodium falciparum (CP250) proliferation (AID 504320)
# Method in brief: as §2
# [16] = HepG2 viability counterscreen (readout 2: ATP content) against the NCATS DSHEA and TCM libraries (AID 1794840);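 also: HepG2 cells exposed to substances for about 24 h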
# Method in brief: (§3)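 Cytotoxicity was assessed in HepG2 cells plated at 1,000 cells/well and exposed for about 24 hours to a concentration series. Protease activity and ATP content were measured sequentially in each well.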
# [17] = HepG2 viability counterscreen (readout 1: protease activity) against the NCATS DSHEA and TCM libraries (AID 1794841);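 also: cells exposed to compounds for about 24 h before the protease read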
# Method in brief: as §3
# [18] = target: Cytochrome P450 3A4 (Homo sapiens) (UniProt P08684); experiment: qHTS for inhibitors of CYP3A4 against the NCATS DSHEA and TCM libraries (AID 1919971);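 also: inhibition lowers luminescence from luciferin made by CYP3A4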
# Method in brief: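 Substances were tested against enzyme with a pro-luciferin substrate; minus-enzyme wells served as background. After NADPH-initiated oxidation (30-45 min, RT), light was generated with P450-Glo reagent.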
# [19] = target: Cytochrome P450 2D6 (Homo sapiens) (UniProt P10635); experiment: qHTS for inhibitors of CYP2D6 against the NCATS DSHEA and TCM libraries (AID 1919972)
# Method in brief: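 qHTS, concentration–response format with most substances from 19.5 nM. CYP2D6 + pro-luciferin substrate, 15 min with compound, then 1x NADPH regen, 30–45 min RT dark. Glo detection 30 min, luminescence. Quinidine control.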
# [20] = KB-3-1 P-gp reporter qHTS against the NCATS DSHEA and TCM libraries (AID 1919975)
# Method in brief: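 72 h exposure of KB-3-1 cells (DMEM, 10% FBS) to DSHEA/TCM samples, concentration-response; cell viability measured as CellTiter-Glo luminescence after 30 min at room temperature.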
# [21] = target: Cytochrome P450 1A2 (Homo sapiens) (UniProt P05177); experiment: qHTS for inhibitors of CYPIA2 against the NCATS DSHEA and TCM libraries (AID 1919976)
# Method in brief: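 Luminescence read-out: pro-luciferin converted to D-luciferin by CYP1A2, detected with P450-Glo reagent after 30 min RT. Enzyme plus substrate got compounds for 15 min RT; NADPH regeneration solution (final 1x) started a 30-45 min reaction, light-protected.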
# [22] = qHTS Counterscreen for compound interference against the NCATS DSHEA and TCM libraries (AID 1919978); conditions: firefly luciferase detection reagent interference, luminescence
# Method in brief: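 Read-out is luminescence after 30 min at RT with luciferin detection reagent. Before that, compounds (19.5 nM to 39.8 uM final) sat 15 min at RT with 1 uM D-luciferin or 100 mM potassium phosphate buffer. PTC124 served as intraplate control.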
# [23] = Dual reporter qHTS for agonist of Pregnane X Receptor (hPXR) against the NCATS DSHEA and TCM libraries: Fluorescence readout (AID 1920058)
# Method in brief: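 Fluorescence read-out for cell viability: CellTiter-Fluor, 1 h at 37 °C, Ex/Em 405/540 nm. This followed ~24 h treatment of hPXR-Luc HepG2 cells with substances in agonist mode.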
# [24] = target: Nuclear receptor subfamily 1 group I member 2 (Homo sapiens) (UniProt O75469); experiment: Dual reporter qHTS for agonist of Pregnane X Receptor (hPXR) against the NCATS DSHEA and TCM libraries: Luminescence readout (AID 1920059)
# Method in brief: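 Luminescent PXR reporter read (ONE-Glo) after a CellTiter-Fluor viability read, following 24 h, 37C treatment of HepG2 cells stably carrying hPXR-Luc.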
# [25] = Dual reporter qHTS for antagonist of Pregnane X Receptor (hPXR) against the NCATS DSHEA and TCM libraries: Fluorescence Readout (AID 1920061)
# Method in brief: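 Rifampicin-stimulated (2 uM final) hPXR-luciferase HepG2 cells were treated for 24 h with DSNP/TCM substances. Viability came from CellTiter-Fluor fluorescence, reporter activity from ONE-Glo luminescence.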
# [26] = AP1 Signaling Pathway (AID 357; active = well fitted curve in either direction with a large enough effect, not every such curve was filed as active;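 also: ME-180 reporter cells stimulated with EGF at its EC50 level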); conditions: ME-180 (cervical carcinoma) AP-1-bla reporter, EGF-induced, beta-lactamase ratio, 5 h; at 7.69 µM (top of the series) unless noted
# Method in brief: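 Beta-lactamase reporter under AP-1 response element, ME-180 background. Stimulus: EC50 EGF. Compound exposure 5 h, 37 °C. Detection: CCF4, 2.5 h RT, 460/530 nm. Values: AC50 from titration.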
# [27] = NFAT Signaling Pathway (AID 444; active = well fitted curve in either direction with a large enough effect, not every such curve was filed as active;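 also: carbachol stimulus at about its EC50 of 1 µM final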); conditions: Jurkat NFAT-bla M1, carbachol, beta-lactamase ratio, 5 h; at 7.69 µM (top of the series) unless noted
# Method in brief: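 Read-out: CCF4 FRET ratio (460 nm/530 nm) after 1 h RT dye loading, used for %activity and AC50 from titration series. Cells: Jurkat NFAT-β-lactamase/M1 line, treated with compound plus 1 uM carbachol for 5 h, 37 °C.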
# [28] = Stat Signaling Pathway (AID 446; active = well fitted curve in either direction with a large enough effect, not every such curve was filed as active;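 also: ME-180 cervical cancer cells given 40 pM IL-6 alongside compound; SIE-controlled beta-lactamase reporter measured as 460/530 nm FRET emission ratio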)
# Method in brief: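 Overnight-plated ME-180 cells bearing a STAT Inducible Element beta-lactamase reporter; 5 h co-exposure to compound and 40 pM IL-6; values normalized to 300 pM IL-6 and 125 nM JAK inhibitor controls.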
# [29] = target: Glucocorticoid receptor (Homo sapiens) (UniProt P04150); experiment: GR-GFP Redistribution (AID 450;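 active = compounds whose dose series gives a full or clear partial fitted curve of increased nuclear translocation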; also: potency is read from the fitted curve at half-maximal effect); conditions: U2OS GR-GFP nuclear translocation, laser cytometry, 2 h
# [30] = target: Glucocorticoid receptor (Homo sapiens) (UniProt P04150); experiment: GR-EFC Redistribution (AID 451; calls by dose curve; also: potency is read from the fitted curve at half-maximal effect); conditions: CHO-K1 GR-EFC translocation, beta-gal luminescence, 2 h
# Method in brief: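 Translocation of GR-ED fusion to nuclear EA restores b-gal, read by luminescence after 1 h room-temperature detection. Engineered CHO-K1 biosensor cells, 1,000/well, exposed 2 h at 37 C to titrations up to 46 uM final.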
# [31] = target: Mitogen-activated protein kinase 10 (Mus musculus) (UniProt Q61831); experiment: JNK3 AlphaScreen Assay (AID 530; active = well fitted curve in either direction with a large enough effect, not every such curve was filed as active;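 also: kinase came from lysate of stimulated human HepG2 cells; signal reports phosphorylation of biotinylated GST-cJun 1-79 at Ser73 with 10 µM ATP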)
# Method in brief: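 Kinase buffer: 20 mM Tris-HCl pH 7.6, 10 mM MgCl2, 1 mM DTT, 0.1 mM Na3VO4, 0.01% Tween-20; ATP 10 uM. Substrate biotin-GST-cJun(1-79), enzyme from activated HepG2 lysates. Detection by Ser73 phospho-antibody AlphaScreen.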
# [32] = target: 3',5'-cyclic-AMP phosphodiesterase 4B (Homo sapiens) (UniProt Q07343); experiment: qHTS Assay for Inhibitors of PDE-IV (AID 607; active = well fitted activation curve with a large enough effect in the main read-out, with a control signal flat, not every such curve was filed as active)
# Method in brief: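 Live HEK293 cells with a modified cyclic nucleotide-gated (CNG) channel report intracellular cAMP via membrane-potential dye fluorescence (ex 535/em 590 nm). Endogenous PDE-IV was targeted. Compounds were tested at up to 22.9 uM final; RO 20-1724 100 uM served as control.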
# [33] = target: Tumor susceptibility gene 101 protein (Homo sapiens) (UniProt Q99816); experiment: qHTS Assay for Iinhibitors of HIV-1 Budding by Blocking the Interaction of PTAP/TSG101: Hit Validation (AID 651600); also: nearly all actives have a fitted effect of over 70% in size; also: potency is read from the fitted curve at half-maximal effect
# Method in brief: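 Displacement of a FITC-labeled PTAP-motif peptide (50 nM) from the Tsg101 binding domain (10 uM) was monitored by fluorescence polarization after a 20 min room-temperature incubation.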
# Rap guanine nucleotide exchange factor 3 (Homo sapiens), sequence (O95398 whole entry, looked up): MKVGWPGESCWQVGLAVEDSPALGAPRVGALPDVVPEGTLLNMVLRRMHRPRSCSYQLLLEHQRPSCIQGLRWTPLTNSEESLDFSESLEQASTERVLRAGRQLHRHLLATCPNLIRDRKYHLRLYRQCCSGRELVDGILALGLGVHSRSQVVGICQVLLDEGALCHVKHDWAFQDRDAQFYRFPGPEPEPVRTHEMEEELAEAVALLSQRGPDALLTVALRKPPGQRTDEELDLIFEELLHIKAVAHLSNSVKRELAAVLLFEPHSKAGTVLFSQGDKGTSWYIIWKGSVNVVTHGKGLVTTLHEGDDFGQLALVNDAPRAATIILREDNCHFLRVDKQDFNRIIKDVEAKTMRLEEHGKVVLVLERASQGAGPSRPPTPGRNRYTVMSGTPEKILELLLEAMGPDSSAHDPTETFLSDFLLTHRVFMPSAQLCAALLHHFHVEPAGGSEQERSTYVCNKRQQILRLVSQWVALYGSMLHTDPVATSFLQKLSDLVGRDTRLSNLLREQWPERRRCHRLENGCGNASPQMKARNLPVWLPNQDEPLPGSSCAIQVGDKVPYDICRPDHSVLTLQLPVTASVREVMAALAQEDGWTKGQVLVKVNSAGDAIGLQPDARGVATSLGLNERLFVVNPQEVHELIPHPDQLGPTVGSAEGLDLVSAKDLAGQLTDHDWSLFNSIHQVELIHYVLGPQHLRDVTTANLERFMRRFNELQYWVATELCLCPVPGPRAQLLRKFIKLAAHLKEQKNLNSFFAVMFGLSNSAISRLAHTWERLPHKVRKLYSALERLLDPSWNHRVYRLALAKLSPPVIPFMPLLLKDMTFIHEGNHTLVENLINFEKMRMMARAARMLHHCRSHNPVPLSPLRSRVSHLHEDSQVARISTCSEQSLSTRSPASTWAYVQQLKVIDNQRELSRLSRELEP
# Rap guanine nucleotide exchange factor 4 (Homo sapiens), sequence (Q8WZA2 whole entry, looked up): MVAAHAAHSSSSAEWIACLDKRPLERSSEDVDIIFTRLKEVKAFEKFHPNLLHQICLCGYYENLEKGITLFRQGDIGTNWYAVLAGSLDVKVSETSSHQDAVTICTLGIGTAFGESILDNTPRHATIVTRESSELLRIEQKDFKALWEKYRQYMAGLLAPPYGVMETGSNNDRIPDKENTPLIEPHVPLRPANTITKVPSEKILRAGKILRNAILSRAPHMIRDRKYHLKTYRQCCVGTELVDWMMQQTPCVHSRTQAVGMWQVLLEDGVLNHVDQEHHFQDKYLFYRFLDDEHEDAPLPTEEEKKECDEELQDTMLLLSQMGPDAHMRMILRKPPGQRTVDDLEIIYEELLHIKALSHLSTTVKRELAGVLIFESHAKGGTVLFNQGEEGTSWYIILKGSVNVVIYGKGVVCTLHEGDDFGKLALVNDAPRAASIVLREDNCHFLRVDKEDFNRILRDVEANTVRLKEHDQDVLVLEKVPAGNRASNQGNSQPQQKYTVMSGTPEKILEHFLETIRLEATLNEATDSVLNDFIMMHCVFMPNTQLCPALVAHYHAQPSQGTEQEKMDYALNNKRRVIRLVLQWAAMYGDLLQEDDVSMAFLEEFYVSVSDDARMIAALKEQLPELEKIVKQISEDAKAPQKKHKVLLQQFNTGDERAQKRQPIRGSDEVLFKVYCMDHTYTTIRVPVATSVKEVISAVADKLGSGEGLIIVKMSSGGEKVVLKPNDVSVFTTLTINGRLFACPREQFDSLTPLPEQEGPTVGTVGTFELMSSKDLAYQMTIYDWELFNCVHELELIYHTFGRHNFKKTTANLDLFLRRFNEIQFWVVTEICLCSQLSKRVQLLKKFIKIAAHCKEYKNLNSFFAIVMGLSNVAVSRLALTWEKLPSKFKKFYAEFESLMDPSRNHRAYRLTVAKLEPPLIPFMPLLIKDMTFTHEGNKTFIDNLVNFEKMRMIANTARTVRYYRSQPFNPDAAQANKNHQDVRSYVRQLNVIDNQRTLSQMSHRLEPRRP
# Tumor susceptibility gene 101 protein (Homo sapiens), sequence (Q99816 whole entry, looked up, the tested form may be a part): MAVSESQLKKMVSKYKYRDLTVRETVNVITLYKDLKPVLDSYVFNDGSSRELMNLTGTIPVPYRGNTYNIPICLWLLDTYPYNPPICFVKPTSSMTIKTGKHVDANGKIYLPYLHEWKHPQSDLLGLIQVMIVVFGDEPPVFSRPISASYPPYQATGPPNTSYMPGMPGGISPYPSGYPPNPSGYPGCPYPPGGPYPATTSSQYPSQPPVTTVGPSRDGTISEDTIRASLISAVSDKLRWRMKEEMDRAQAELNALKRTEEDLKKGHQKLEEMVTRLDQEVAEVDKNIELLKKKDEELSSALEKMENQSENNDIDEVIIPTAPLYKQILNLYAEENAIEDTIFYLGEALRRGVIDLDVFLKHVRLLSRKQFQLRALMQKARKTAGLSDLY
# DNA repair nuclease/redox regulator APEX1 (Homo sapiens), sequence (P27695 whole entry, looked up): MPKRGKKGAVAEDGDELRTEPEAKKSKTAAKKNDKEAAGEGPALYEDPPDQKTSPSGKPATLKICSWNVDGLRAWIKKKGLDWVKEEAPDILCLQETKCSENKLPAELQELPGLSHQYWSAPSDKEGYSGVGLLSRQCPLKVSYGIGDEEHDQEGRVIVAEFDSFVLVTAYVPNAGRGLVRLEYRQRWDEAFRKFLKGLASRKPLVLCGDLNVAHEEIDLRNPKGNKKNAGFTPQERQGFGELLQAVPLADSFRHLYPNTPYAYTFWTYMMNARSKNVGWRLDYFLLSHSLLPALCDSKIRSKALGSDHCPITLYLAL
# Glucocorticoid receptor (Homo sapiens), sequence (P04150 whole entry, looked up, the tested form may be a part): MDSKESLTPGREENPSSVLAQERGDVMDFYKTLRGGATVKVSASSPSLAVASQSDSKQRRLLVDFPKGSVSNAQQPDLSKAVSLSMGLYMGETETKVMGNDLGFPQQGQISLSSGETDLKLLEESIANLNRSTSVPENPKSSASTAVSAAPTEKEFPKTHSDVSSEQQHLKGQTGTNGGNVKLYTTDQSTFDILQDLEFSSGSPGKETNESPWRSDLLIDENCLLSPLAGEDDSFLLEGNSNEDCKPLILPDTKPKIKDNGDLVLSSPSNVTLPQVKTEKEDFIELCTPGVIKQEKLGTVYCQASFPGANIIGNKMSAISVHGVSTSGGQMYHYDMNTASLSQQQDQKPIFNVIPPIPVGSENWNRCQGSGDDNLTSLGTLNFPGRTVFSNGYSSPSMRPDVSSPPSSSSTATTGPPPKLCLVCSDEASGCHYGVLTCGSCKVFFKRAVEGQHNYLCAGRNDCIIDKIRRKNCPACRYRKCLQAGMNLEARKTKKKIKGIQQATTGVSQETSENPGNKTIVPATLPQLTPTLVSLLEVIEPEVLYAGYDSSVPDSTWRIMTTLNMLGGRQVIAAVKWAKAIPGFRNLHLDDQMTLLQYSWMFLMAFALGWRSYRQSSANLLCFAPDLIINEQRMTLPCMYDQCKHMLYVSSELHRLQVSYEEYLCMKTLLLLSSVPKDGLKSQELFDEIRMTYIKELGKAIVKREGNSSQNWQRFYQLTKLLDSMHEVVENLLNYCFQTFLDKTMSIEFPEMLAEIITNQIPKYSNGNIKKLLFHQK
# Cytochrome P450 3A4 (Homo sapiens), sequence (P08684 whole entry, looked up): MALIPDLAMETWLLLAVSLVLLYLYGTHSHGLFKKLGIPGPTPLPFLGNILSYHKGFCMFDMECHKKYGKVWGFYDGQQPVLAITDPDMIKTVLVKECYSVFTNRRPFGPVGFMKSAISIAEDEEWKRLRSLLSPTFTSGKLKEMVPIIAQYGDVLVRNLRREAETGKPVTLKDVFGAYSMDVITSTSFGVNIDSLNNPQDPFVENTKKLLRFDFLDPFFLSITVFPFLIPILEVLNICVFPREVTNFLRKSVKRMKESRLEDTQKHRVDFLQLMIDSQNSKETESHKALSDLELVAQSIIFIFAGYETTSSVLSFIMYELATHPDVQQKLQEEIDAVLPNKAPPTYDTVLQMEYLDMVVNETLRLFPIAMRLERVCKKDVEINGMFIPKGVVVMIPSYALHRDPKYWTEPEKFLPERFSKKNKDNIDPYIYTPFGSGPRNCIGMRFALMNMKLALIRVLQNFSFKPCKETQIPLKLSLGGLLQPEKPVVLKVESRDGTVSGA
# Cytochrome P450 1A2 (Homo sapiens), sequence (P05177 whole entry, looked up): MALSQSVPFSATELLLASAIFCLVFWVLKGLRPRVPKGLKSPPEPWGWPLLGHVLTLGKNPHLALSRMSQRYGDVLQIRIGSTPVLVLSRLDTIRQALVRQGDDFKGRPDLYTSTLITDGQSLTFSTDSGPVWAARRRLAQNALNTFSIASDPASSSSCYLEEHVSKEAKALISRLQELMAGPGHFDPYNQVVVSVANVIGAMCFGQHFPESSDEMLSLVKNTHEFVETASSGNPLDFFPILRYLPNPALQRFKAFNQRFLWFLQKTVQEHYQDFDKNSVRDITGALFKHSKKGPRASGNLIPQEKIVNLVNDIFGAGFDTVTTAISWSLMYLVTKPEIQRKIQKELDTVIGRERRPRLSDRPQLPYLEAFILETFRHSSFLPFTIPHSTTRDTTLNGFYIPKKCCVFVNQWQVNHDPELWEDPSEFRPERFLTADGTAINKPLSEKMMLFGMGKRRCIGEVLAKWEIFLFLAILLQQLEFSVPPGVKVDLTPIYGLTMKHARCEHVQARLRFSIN
# Nuclear receptor subfamily 1 group I member 2 (Homo sapiens), sequence (O75469 whole entry, looked up): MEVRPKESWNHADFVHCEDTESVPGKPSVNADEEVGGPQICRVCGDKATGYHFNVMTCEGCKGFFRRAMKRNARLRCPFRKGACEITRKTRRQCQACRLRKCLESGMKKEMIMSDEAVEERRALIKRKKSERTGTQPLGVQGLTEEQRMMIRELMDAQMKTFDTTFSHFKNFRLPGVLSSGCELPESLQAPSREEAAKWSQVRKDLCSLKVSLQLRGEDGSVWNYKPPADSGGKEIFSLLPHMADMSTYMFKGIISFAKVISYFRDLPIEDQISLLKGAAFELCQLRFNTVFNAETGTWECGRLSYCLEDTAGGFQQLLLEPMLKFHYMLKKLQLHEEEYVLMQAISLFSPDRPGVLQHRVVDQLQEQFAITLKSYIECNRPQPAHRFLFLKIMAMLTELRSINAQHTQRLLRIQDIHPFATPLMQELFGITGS
structure (smiles),measurement,setting,value
COc1c(O)cc2oc(-c3ccc(O)c(O)c3)cc(=O)c2c1O,outcome,[1],inactive
same,outcome,[2],inactive
same,Potency,[3],6.31 µM (active)
same,outcome,[4],inactive
same,Potency,[5],10.7 µM (active)
same,Potency,[6],inactive
same,Potency,[7],inactive
same,Potency,[8],inactive
same,Potency,[9],inactive
same,Potency,[10],inactive
CCN1C(=O)N(S(=O)(=O)C(F)(F)F)[C@@H](c2ccccc2)C(C(=O)OC)=C1C,outcome,[11],inactive
same,outcome,[12],inactive
same,outcome,[13],inactive
same,outcome,[14],inactive
same,outcome,[15],inactive
same,Potency,[5],inactive
same,Potency,[6],inactive
same,Potency,[7],inactive
same,Potency,[8],inactive
same,Potency,[9],inactive
same,Potency,[10],inactive
O=C(/C=C/c1ccc(O)c(O)c1)O[C@@H]1C[C@](O)(C(=O)O)C[C@@H](O)[C@H]1O,Potency,[5],inactive
same,Potency,[6],inactive
same,activation,[7],"5.11% [at 17.1 µM, percent relative to cAMP agonist control]"
same,Potency,[8],inactive
same,"activity change, negative = inhibition",[9],-13.1% [at 30.8 µM]
same,activation,[10],-1.95% [at 30.8 µM]
same,outcome,[16],inactive
same,outcome,[17],inactive
same,Potency,[18],inactive
same,Potency,[19],inactive
same,outcome,[20],inactive
same,Potency,[21],inactive
same,max response,[22],0.087%
same,outcome,[23],inactive
same,Potency,[24],inactive
same,outcome,[25],inactive
NS(=O)(=O)c1ccc(N=Nc2c[nH]c(=O)c(O)c2)cc1,"activity change, negative = inhibition",[26],8.24%
same,"activity change, negative = inhibition",[27],-22.1%
same,outcome,[28],inactive
same,Potency,[29],> 46 µM
same,Potency,[30],> 9.22 µM
same,"activity change, negative = inhibition",[31],-17.1% [at 11.4 µM]
same,Potency,[32],inactive
same,Potency,[33],18.3 µM (active)
same,Potency,[5],42.6 µM (active)
same,Potency,[6],inactive
same,Potency,[7],inactive
same,Potency,[8],84.9 µM (active)
same,Potency,[9],inactive
same,Potency,[10],inactive
COc1cccc(NC(=O)/C(C#N)=C/c2ccc(-c3ccc(C)cc3)o2)c1,Potency,[33],inactive
same,Potency,[5],inactive
same,Potency,[6],inactive
same,Potency,[7],inactive
same,Potency,[8],inactive
same,Potency,[9],inactive
O=C(O)CN1C(=O)/C(=C\c2ccccc2OCc2ccc(Cl)cc2)SC1=S,Potency,[5],37.9 µM (active)
same,Potency,[6],inactive
same,Potency,[7],inactive
same,Potency,[8],42.6 µM (active)
same,Potency,[10],inactive
